SMN2 splice up: qHTS Assay for Enhancers of SMN2 Splice Variant Expression; HEK293 SMN2-luciferase splicing reporter, luminescence, 30-36 h; Potency, µM (doses to about 46.1 µM), without a hit: at the highest dose activity change, positive = activation, actives largely listed as activators; actives 2.8% (n = 210,000); AID 1458, 2008; further: % of control where 0% means no effect; nearly all actives have a fitted effect of over 55% in size
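HEK293 cells carry an SMN2 minigene-luciferase reporter in which exon 7 inclusion puts luciferase in frame. Cells were seeded at 2000 cells/well, attached for 10-12 hours, then exposed to compounds for 30-36 hours at 37C before ONE-Glo luminescence.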
KinaseGlo FLuc: Counterscreen for Luciferase (Kinase-Glo TM) Inhibition; actives 0.28% (n = 200,000); Kinase-Glo luciferase, ATP luminescence, 8 min; AID 1379, 2008; Potency, µM (doses to about 38.3 µM), for inactives: at the highest dose activity change, negative = inhibition, most hits filed as inhibitors; further: on the % scale 0 is the no-effect control and ±100 the full control effect; nearly all actives have a fitted effect of over 60% in size
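Inhibition of Kinase-Glo luciferase light generation was assessed at 10 uM ATP in pH 7.2 imidazole buffer, with luminescence measured after eight minutes at ambient temperature.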
NPC1 prom act: qHTS Assay for NPC1 Promoter Activators; Huh7 NPC1 promoter luciferase reporter, 24 h; Potency, µM (highest dose often 9.22 µM), without a hit: at the highest dose activation, most hits filed as activators; actives 2.4% (n = 320,000); further: % of control where 0% means no effect; nearly all actives have a fitted effect of over 60% in size
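Cells: Huh7 expressing luciferase under the NPC1 promoter, 1500/well. Seeded 2 h, compound added, incubated 24 h at 37 °C. Luciferase reagent, 10 min ambient, then luminescence.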
Rab9 prom act: qHTS Assay for Rab9 Promoter Activators; Huh7 Rab9 promoter-luciferase reporter, luminescence, 24 h; Potency, µM (highest dose often 9.22 µM), inactives show at the highest dose activation, negative = inhibition, actives largely listed as activators; actives 2.8% (n = 320,000); AID 485297, 2010; further: % of control where 0% means no effect; nearly all actives have a fitted effect of over 60% in size
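Rab9 promoter-driven luciferase in stably transfected Huh7 cells; 1500 cells/well rested 2 h, exposed to compound in DMSO for 24 h at 37 °C, 5% CO2. Luminescence read 10 min after adding luciferase reagent at ambient temperature.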
FLuc counter: qHTS profiling assay for firefly luciferase inhibitor/activator using purifed enzyme and Km concentrations of substrates (counterscreen for miR-21 project). Luciferin 4-monooxygenase (Photinus pyralis), P08659. purified FLuc, Km substrates, luminescence inhibition. Potency, µM (highest dose often 57.5 µM), inactives show at the highest dose activity change, negative = inhibition, actives largely listed as inhibitors. actives 6.9% (n = 360,000). AID 588342, 2011;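 further: plate controls were vehicle for no effect and reference inhibitor for full effect; nearly all actives have a fitted effect of over 55% in size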
Target sequence (P08659 whole entry, looked up): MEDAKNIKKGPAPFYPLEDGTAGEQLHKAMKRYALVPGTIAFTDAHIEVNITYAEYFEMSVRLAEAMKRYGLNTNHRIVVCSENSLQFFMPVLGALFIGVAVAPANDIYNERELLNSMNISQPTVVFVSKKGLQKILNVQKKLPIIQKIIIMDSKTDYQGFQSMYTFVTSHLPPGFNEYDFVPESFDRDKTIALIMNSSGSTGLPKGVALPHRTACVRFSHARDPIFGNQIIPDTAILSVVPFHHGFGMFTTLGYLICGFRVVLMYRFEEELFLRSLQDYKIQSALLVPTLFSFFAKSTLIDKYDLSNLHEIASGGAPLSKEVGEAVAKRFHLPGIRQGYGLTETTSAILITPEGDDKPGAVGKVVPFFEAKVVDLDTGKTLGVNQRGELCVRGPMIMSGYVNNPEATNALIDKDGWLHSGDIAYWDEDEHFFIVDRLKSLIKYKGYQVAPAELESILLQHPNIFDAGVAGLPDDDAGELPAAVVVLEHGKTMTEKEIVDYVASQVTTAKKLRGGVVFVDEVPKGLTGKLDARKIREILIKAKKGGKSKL
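Biochemical qHTS of compounds, final roughly 60 µM downward over six points, against 10 nM purified firefly luciferase using Km concentrations of substrates (10 uM D-luciferin, 10 uM ATP) in Tris acetate pH 7.5 buffer; luminescence output.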
ELG1 genotox: qHTS screen for small molecules that induce genotoxicity in human embryonic kidney (HEK293T) cells expressing luciferase-tagged ELG1. Potency, µM (highest dose often 46 µM), inactives show top-dose activity change, positive = activation, actives largely listed as activators. HEK293T ELG1-luciferase reporter, luminescence, 16 h. actives 1.3% (n = 330,000); further: % of control where 0% means no effect; nearly all actives have a fitted effect of over 60% in size
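Reporter readout depends on ELG1 protein level, which increases with genetic stress. After 16 hr compound exposure at 37 °C, luciferase activity was quantified using ONE-Glo.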
An asterisk follows results filed as active; ? = inconclusive; / = no result shown; [ ] = remark or other dose. Sampled rows, rich in hits. Any-hit rate of the full collection: about 7.5%. The call rests on the fitted dose curve; in most records, active means well fitted curve in the direction sought with a large enough effect; inconclusive means small, poorly fitted or top-dose-only effect, or another doubt; inactive means no such curve, though single readings can be large; an effect the other way counts as inactive or inconclusive. Potency means the concentration at half of the fitted maximal effect.

SMILES	SMN2 splice up	KinaseGlo FLuc	NPC1 prom act	Rab9 prom act	FLuc counter	ELG1 genotox
CCN(CC)C(=O)CSc1nc2ccc(NC(=O)CSc3nnc(N)s3)cc2s1	2.9%	0.4%	6.4%	5.5%	?	-6.1%
O=C(Nc1ccccc1Cl)c1ccc2c(=O)n3c(nc2c1)CCC3	/	/	3.55µM*	1.12µM*	10.7µM*	?
CN(C)c1ccc(/C=C(\C#N)c2ccccc2)cc1	/	/	28.6%	0.562µM*	1.35µM*	4.11µM*
O=C(Nc1ccccc1C(=O)Nc1ccccc1C(=O)O)c1ccccc1	/	/	-5.5%	2.7%	15.1µM*	-18.1%
CCOC(=O)Cc1ccc(NC(=O)N2CC(CC)Oc3ccccc32)cc1 (stereo not drawn)	/	/	/	/	1.2%	/
CCSc1nnc(NC(=O)CSc2nnc(C)c(=O)n2N)s1	4.8%	2.2%	1.5%	-2.4%	-13.1%	0.6%
Cc1ccccc1NC1=NC(C)(C)N=C(N)N1	0.224µM*	-7.2%	9.1%	2.8%	-0.6%	0.4%
Clc1ccc(N=NN2CCOCC2)cc1	/	/	18.5%	20.6%	16.9µM*	?
C#CCOC(=O)c1cc(Cl)c(=O)n(Cc2ccc(Cl)cc2Cl)c1	/	/	-3.8%	-6.2%	-2.7%	-4.7%
CCOC(=O)Cc1ccc2sc(-c3ccccc3)nc2c1	15.8µM*	?	3.16µM*	1.58µM*	0.477µM*	6.51µM*
O=C(O)COc1ccc2c(c1)O/C(=C\c1cccs1)C2=O	/	/	-4.9%	-0.9%	1.9µM*	1.2%
Cc1ccc(-c2cn3cccc(C)c3n2)cc1NS(=O)(=O)c1ccccc1	23.5%	/	/	/	16.9µM*	/
O=C(COC(=O)c1cc(Br)ccc1O)NNC(=O)c1cccs1	/	/	-3.1%	0.8%	-15.4%	2.5%
CC1CCN(c2ccc(-c3cccc(NS(=O)(=O)c4ccc(F)cc4F)c3)nn2)CC1	/	/	/	/	1.69µM*	/
Cc1csc(NC(=O)c2nc3nccc(C)n3n2)n1	14.2%	-5.4%	?	?	?	?
CN(C)c1ncnc2sc(-c3ccccc3)cc12	/	/	3.4%	6.7%	15.1µM*	15.1%
COc1ccccc1OC(C)C(=O)N(Cc1ccco1)C1CCS(=O)(=O)C1 (stereo not drawn)	/	/	1.7%	-2.6%	-1.3%	6.4%
CC(C)(C)n1ncc2c(=O)n(Cc3ccc([S+](=O)([O-])N4CCOCC4)cc3)cnc21	/	/	/	/	4.0%	/
Cc1ccc(-n2cc(CNCCCn3ccnc3C)c(-c3ccc(F)cc3)n2)cc1	/	/	-2.1%	-4.2%	23.9µM*	0.7%
COc1cc(/C=N/Nc2nc3ccccc3[nH]2)cc(Br)c1OCC(=O)N(C)C	-22.5%	-1.1%	-6.6%	-4.0%	23.9µM*	-9.8%
N#Cc1ccccc1NC(=O)c1ccc(-c2ccccc2Cl)o1	?	1.1%	3.98µM*	?	?	?
Cc1nc(NCc2ccco2)c2c(C)c(C)sc2n1	3.16µM*	-3.3%	-16.8%	-15.9%	0.5%	-26.9%
Cc1cccc2nc(=S)n(C(=O)c3ccco3)n12	49.9%	3.16µM*	?	1.26µM*	1.07µM*	?
COc1cn(-c2ccccc2)nc1C(=O)Nc1ccccc1	/	/	?	?	13.5µM*	16.0%
O=C1/C(=C/c2ccccc2)CCC1C1CCCC1 (stereo not drawn)	2.8%	-3.9%	19.8%	25.5%	1.2µM*	?
SMILES	SMN2 splice up	KinaseGlo FLuc	NPC1 prom act	Rab9 prom act	FLuc counter	ELG1 genotox
O=C(NC1CC(=O)N(c2cccc(F)c2)C1)C(=O)c1c[nH]c2ccccc12 (stereo not drawn)	/	/	2.2%	-3.5%	3.7%	9.9%
COc1cccc(CNc2ccc(F)c(Cl)c2)c1OC	-28.2%	2.7%	-0.2%	1.8%	0.2%	1.6%
CCOc1ccc(-c2nc3ccccc3c(=O)o2)cc1	15.8µM*	-23.1%	3.55µM*	1.41µM*	0.426µM*	?
O=C(CCc1nnc(COc2ccccc2)o1)NC1(c2ccccc2)CC1	-2.9%	3.5%	0.1%	1.3%	-0.8%	-2.2%
COc1cccc2oc3cc(C#CC4(O)CCCCC4)ccc3c(=O)c12	/	/	0.355µM*	0.355µM*	0.601µM*	0.411µM*
Cc1oc2ncnc(N3CCCCC3)c2c1C(=O)NCC1CCN(Cc2ccccc2F)CC1	/	/	/	/	-0.6%	/
C(=N\Nc1nncn1/N=C/c1ccco1)/c1ccco1	/	/	-4.7%	2.4%	5.3%	0.1%
Cc1cc(C(=O)Nc2ccccn2)cs1	7.94µM*	?	1.41µM*	1.41µM*	10.7µM*	?
Cc1ccc2nc(-c3ccc(NC(=O)COc4ccccc4C(C)(C)C)cc3)sc2c1	?	/	/	/	9.53µM*	/
CC(CN1CCOCC1)OC(=O)COc1ccc(F)cc1 (stereo not drawn)	-2.2%	-0.1%	-1.5%	-8.8%	-1.4%	0.5%
O=C1NC[C@@H](Cc2cccc3ccccc23)N(CCCCC2CCCCC2)C1=O	/	/	1.5%	-2.9%	1.0%	-0.1%
CCOC(=O)C1CCCN(C(=O)COc2ccc(N(C)S(=O)(=O)c3ccc(F)cc3)cc2)C1 (stereo not drawn)	/	/	-0.8%	4.7%	-3.0%	-8.2%
COc1ccc(C(C)=O)cc1CN(c1ccccc1OC)S(=O)(=O)c1cccs1	/	/	-5.3%	-2.7%	-0.1%	-19.1%
O=C(Oc1ccc2ccc(O)cc2c1)C1CCCCC1	1.4%	3.4%	0.6%	-4.0%	16.9µM*	-4.5%
COc1ccc2nc(N/C(N)=N/S(C)(=O)=O)nc(C)c2c1	/	/	16.7%	13.6%	15.1µM*	?
CCn1c(=O)c(C(=O)Nc2ccc(C)cc2)c(O)c2ccccc21	/	/	14.0%	22.1%	?	7.1%
O=C(O)c1cccc(-n2cccc2/C=C2/NC(=O)N(c3cccc(Cl)c3)C2=O)c1	/	/	3.3%	-4.5%	-6.7%	0.3%
Cc1ccc(SCn2nnc3ccccc3c2=O)c(C)c1	15.8µM*	1.2%	?	2.51µM*	19µM*	?
O=C(Nc1ccccn1)c1ccc(NC(=O)c2ccco2)cc1	12.6µM*	-14.2%	2.24µM*	2.24µM*	10.7µM*	?
COc1ccc2[nH]c3c(=O)n(Cc4ccc(C(=O)N5CCC(C(N)=O)CC5)cc4)c(=S)[nH]c3c2c1	3.6%	-6.4%	1.3%	6.1%	21.3µM*	0.3%
COc1ccc(-c2oc3ncn4nc(COc5ccccc5C)nc4c3c2-c2ccc(OC)cc2)cc1	-0.5%	/	/	/	0.0%	/
CC1Oc2ccccc2N(CC(=O)NCc2ccccc2)C1=O (stereo not drawn)	/	-10.7%	?	3.98µM*	?	?
